This excerpt belongs to a sample that is enriched for hits.
Methyltransferases – Primary Screen for Target Class Profiling of Small Molecule Inhibitors of Methyltransferases | purified enzyme, MTase-Glo SAH luminescence; stronger effect = lower value | 3.9% of 25,000 active | calls only at 40 µM; call rule not given here
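Each enzyme was assayed with SAM and its substrate. SAH formation detected by MTase-Glo luminescence; single-point 40 uM screen[…].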
MTase-Glo counter – detection enzyme interference, methyltransferase counter-screen. Potency, µM (doses to about 57.3 µM), for inactives: top-dose activity change, negative = inhibition, most hits filed as inhibitors. MTase-Glo coupled enzymes, SAH conversion luminescence, no MTase. shares compounds with Methyltransferases. 6% of 180 active; active = well fitted inhibition curve with a large enough effect; inconclusive = small, poorly fitted or top-dose-only effect; note: potency is the fitted concentration of half-maximal effect
* marks the source's active call; other numbers are inactive results; i = inactive; ? = inconclusive; + = active, no number; [ ] = dose if it differs, or a comment. % is set by controls: 0 for no effect and ±100 for the full control effect.

SMILES	Methyltransferases	others
CCN(CC)c1nc2c(-c3ccc(C)cc3)nnn2c2ccccc12	i
COc1ccc(CNC(=O)c2ncn3c2C(=O)N(C2CC2)C(C)(C(=O)NCc2ccc(OC)cc2)C3)cc1 (stereo unspecified)	i
O=C(CCC[C@@H]1[C@H]2CCCN3CCC[C@@H](CN1Cc1ccccc1)[C@@H]23)Nc1cccnc1	+	MTase-Glo counter=-4.1%
Cc1ccc(NC(=O)CSc2nnc3n(C)c(=O)c4ccc(C(=O)NC5CCCCC5)cc4n23)cc1	i
Cc1ccc(NC(=O)Cn2c(=O)oc3cc(S(=O)(=O)NCc4ccccc4)ccc32)cc1C	i
COc1ccccc1CNC(=O)C1(C)Cn2cnc(C(=O)NCc3ccc(OC(C)C)cc3)c2C(=O)N1C1CC1 (stereo unspecified)	i
Cn1cnc(CN2CCNc3cc(Nc4ccccc4)ncc3C2)c1	+	MTase-Glo counter=3.3%[85.7 µM]
COc1ccc(S(=O)(=O)NC[C@H]2Cn3c(-c4ccc(Cl)cc4)cnc3CO2)cc1	+	MTase-Glo counter=-1.9%[85.7 µM]
COc1ccc(OC)c(CN2CCNc3cc(-c4ccnc(C)c4)ncc3C2)c1	+	MTase-Glo counter=4.5%[85.7 µM]
CC(=O)O[C@H]1[C@H](O)C[C@@]2(C)C(CC[C@]3(C)C2CC=C2C4CC(C)(C)CC[C@]4(C(=O)O)CC[C@]23C)C1(C)C (stereo partly specified)	i
OCC1(Cc2ccccc2)CCCN(Cc2cn[nH]c2-c2ccc(F)cc2)C1 (stereo unspecified)	+	MTase-Glo counter=1.6%
COc1ccnc(-c2nnc3ccc(Nc4cc(OC)c(OC)c(OC)c4)nn23)c1	+	MTase-Glo counter=-4.1%[85.7 µM]
CCC(C)NC(=O)c1ccc2c(=O)n(Cc3ccccc3)c3nn(Cc4ccccc4C)c(=O)n3c2c1 (stereo unspecified)	i
CC(C)(C)c1nn2c(SCC(=O)Nc3cccc(F)c3)nnc2[nH]c1=O	i
CC1CCC(NC(=O)C2(C)Cn3c(cc4occc43)C(=O)N2C2CCCCCC2)CC1 (stereo unspecified)	i
C=CC(=O)Nc1cccc(Oc2nc(Nc3ccc(N4CCN(C)CC4)cc3OC)ncc2Cl)c1	i
O=C(N[C@H](c1ccccc1)C1CC(O)C1)c1ccc(-n2cccn2)cc1 (stereo partly specified)	i
CC1CCC2(C(=O)OC3OC(CO)C(O)C(O)C3O)CCC3(C)C(=CCC4C5(C)CCC(O)C(C)(CO)C5CCC43C)C2C1(C)O (stereo unspecified)	i
COC(=O)[C@@H]1Cc2ncn(Cc3ccc(Cl)cc3)c2CN1CCCc1ccccc1	+	MTase-Glo counter=11µM*
CCC(C)NC(=O)c1ccc2c(=O)n(C)c3nnc(SCC(=O)c4cc(C)ccc4C)n3c2c1 (stereo unspecified)	i
C=C(C)C(=O)OC1CC2(C)OC(=CC2=O)C(=C)CC2OC(=O)C(=C)C12 (stereo unspecified)	i
c1ccc(-c2cc3c(cn2)NCCN(Cc2ccccn2)C3)cc1	+	MTase-Glo counter=-5.2%[85.7 µM]
O=C(Cn1c(=O)oc2cc(S(=O)(=O)NC3CCCC3)ccc21)NCc1ccccc1Cl	i
CC(C)CCn1c(=O)c2ccc(C(=O)NC(C)C)cc2n2c(=O)n(Cc3c(F)cccc3Cl)nc12	i
CN(C)c1ccc(C(=O)NC[C@H]2O[C@@H](CO)[C@@H](O)[C@H]2N(C)CCc2ccccc2)cc1	i
SMILES	Methyltransferases	others
CC1CCCC(NC(=O)C2(C)Cn3c(ccc3-c3ccco3)C(=O)N2Cc2cccs2)C1C (stereo unspecified)	i
COc1cccc(CNC(=O)CCc2nnc3n(CCC(C)C)c(=O)c4ccccc4n23)c1	i
CCOC(=O)C1(CCOc2ccccc2)CCN(Cc2ccc(O)c(Cl)c2)CC1	i
Cc1ccc(Cl)cc1N1C(=O)c2cc(C(C)(C)C)nn2CC1(C)C(=O)NC1CCCCC1 (stereo unspecified)	i
CC(C)CNC(=O)c1ccc2c(=O)n(Cc3ccccc3)c3nn(Cc4ccccc4F)c(=O)n3c2c1	i
CCCn1c(=O)c2ccc(C(=O)NC(C)CC)cc2n2c(=O)n(CC(=O)Nc3ccc(C)c(C)c3)nc12 (stereo unspecified)	i
COc1cccc(-c2ccccc2NC(=O)C2CCN(Cc3ccccc3F)CC2)c1	i
Cc1cccc2nc(CNC(=O)c3cccc(C4CCNC4)c3)cn12 (stereo unspecified)	i
O=C1OCC2(CCN(Cc3c[nH]c4ccccc34)C2)N1Cc1ccccc1 (stereo unspecified)	i
Cc1cccc(CNC(=O)CNC(=O)C2(C)Cn3c(cc4ccccc43)C(=O)N2C)c1 (stereo unspecified)	i
Cn1nc2n(Cc3ccccc3)c(=O)c3ccc(C(=O)NC4CCCCC4)cc3n2c1=O	i
COc1cc2c(cc1NS(=O)(=O)c1ccc3c(c1)n(C)c(=O)n3C)n(C)c(=O)n2C	i
COc1ccc(Cl)cc1N1C(=O)c2cc3sccc3n2CC1(C)C(=O)NC1CCCCCC1 (stereo unspecified)	i
Cc1cccc(N2C(=O)c3cc4occc4n3CC2(C)C(=O)NC2CCC(C)CC2)c1C (stereo unspecified)	i
COc1ccc(N2C(=O)c3cc4ccc(OC)cc4n3CC2(C)C(=O)NC2CCCC2)c(OC)c1 (stereo unspecified)	i
c1ccc(CO[C@H]2COCCN(c3nc4ccccc4o3)C2)cc1	+	MTase-Glo counter=-3.9%[85.7 µM]
C[C@]1(O)CC[C@@H]2C(C(=O)O)=CO[C@@H](O[C@@H]3O[C@H](COC(=O)c4ccc(O)cc4)[C@@H](O)[C@H](O)[C@H]3O)[C@@H]21	i
CCCn1c(=O)c2ccc(Cl)cc2n2c(=O)n(CC(=O)Nc3ccccc3F)nc12	i
CN1CCCN(C(=O)c2ccccc2F)c2ccccc21	i
COc1cc(-c2ccc(O)cc2)c(OC)c(O)c1C1=CC(=O)OC1CC(=O)O (stereo unspecified)	i
COc1cccc(S(=O)(=O)N2CCCC(Cc3nncn3C)C2)c1 (stereo unspecified)	i
O=C1CN(Cc2ccc(Cl)cc2)S(=O)(=O)c2ccccc2N1Cc1cccc(F)c1	i
CC(C)OCCCn1c(=O)c2ccccc2n2c(CCC(=O)N3CCN(c4ccccc4)CC3)nnc12	i
COc1ccccc1N1CCN(C(=O)CCc2nnc3n(Cc4ccc(F)cc4)c(=O)c4ccccc4n23)CC1	i
O=C(NCc1cccc(F)c1)c1nc2c(o1)CCN(CC1CCCC1)CC2	+	MTase-Glo counter=-1.7%[85.7 µM]
SMILES	Methyltransferases	others
CN1C(=O)c2cc(C(=O)N3CCCC3)nn2CC1(C)C(=O)NCc1ccc(F)cc1 (stereo unspecified)	i
COc1ccc(C(=O)CSc2nnc3n(CC(C)C)c(=O)c4ccc(C(=O)NC(C)C)cc4n23)cc1	i
CC1(C(=O)NC2CCCC2)Cn2cnc(C(=O)NCc3ccccc3F)c2C(=O)N1C1CC1 (stereo unspecified)	i
Cc1cnccc1NCCn1ccnc1-c1cc2n(n1)CCCNC2	+	MTase-Glo counter=-2.3%
O=C(C1CC2(CCNCC2)CN1)N1CCC(c2nc3ccccc3[nH]2)CC1 (stereo unspecified)	i
CCOc1ccc(N2C(=O)c3cc(-c4ccccc4)nn3CC2(C)C(=O)NCc2ccccc2)cc1 (stereo unspecified)	i
CC(=O)Nc1c2n(c3ccccc13)CC(C)(C(=O)NC1CCCCC1)N(C1CCC(C)CC1)C2=O (stereo unspecified)	i
CC1(C(=O)NC2CCCCCC2)Cn2c(cc3sccc32)C(=O)N1CCCc1ccccc1 (stereo unspecified)	i
CCCN1C(=O)c2cc(C(=O)N3CCCCC3)nn2CC1(C)C(=O)NC1CCCC1 (stereo unspecified)	i
O=C(Cc1ccc(-c2ccccc2)cc1)NC1CCC1	i
CC1(C)CC[C@]2(C(=O)O)CC[C@]3(C)C(=CCC4[C@@]5(C)C[C@@H](O)[C@H](O)[C@@](C)(CO)C5[C@H](O)C[C@]43C)[C@@H]2C1 (stereo partly specified)	i
